Rows were chosen to be rich in hits. Some 4.6% of all compounds tested hit in one or more screens of this group.
hgDAF-12 ag – hgDAF-12 agonism, primary luciferase screen; HEK293 GAL4-hgDAF12 UAS-luciferase reporter, agonist luminescence; normalized to butyrate control; activation, % at 6.8 µM; 370,000 tested, 1.8% active; AID 687014;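 active means activation above a cutoff set at the mean of all screened compounds plus 3 SD, cut at about 10% in these data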;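 further: 0% = DMSO wells and 100% = sodium butyrate wells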
hcDAF12 agonist – H. contortus DAF-12 activation, primary screen; HEK293 hcDAF-12 lit1-tk-luc reporter, luminescence; 0% DMSO, 100% Δ7-dafachronic acid; activation, % at 6.8 µM; 370,000 tested, 1.4% active; AID 652067;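 active means activation above the mean of all tested compounds plus 3 SD, cut at about 5.5% in these data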;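 further: 100% = response to 3 µM Δ7-dafachronic acid high control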
DAX1 inh-1 – inhibitors of DAX1 repression of SF-1 activated StAR promoter; HEK293T StAR-luciferase reporter, SF-1/DAX-1 repression relief; inhibition, % at 6.8 µM; 370,000 tested, 1.1% active; AID 652010;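 active means inhibition above the mean over all tested compounds plus 3 SD, cut at about 3.6% in these data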;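 further: 0% = DAX-1 cells with DMSO and 100% = cells lacking DAX-1 with DMSO; higher inhibition means more luminescence from relief of DAX-1 repression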
Wee1 stabilizer – blocks degradation of human Wee1 kinase. HeLa Luc-Wee1K328M stability, luciferase luminescence; 100% = proteasome inhibitor MG132 effect. 220,000 tested, 1.2% active. AID 1321. P30291. reporter increase, % at 5 µM;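 active means activation above the mean of all tested compounds plus 3 SD, set per screening run, cut at about 8.8% in these data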;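 further: cells exposed to compound for 20 h before luminescence read; 0% = DMSO alone and 100% = MG132 at 30 µM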
DAX1 inh-2 – inhibits human nuclear receptor DAX1 | 340,000 tested, 0.99% active | inhibition, % at 6.75 µM | HEK293 Gal4-DAX1 luciferase reporter, luminescence | AID 504766 | P51843;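 active means inhibition above the mean over all tested compounds plus 3 SD, cut at about 4.2% in these data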;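 further: 0% = DAX1-transfected cells with DMSO and 100% = empty-vector control cells with DMSO; inhibition shows as a rise in luminescence from relieved DAX1 repression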
Target sequence (P51843 207-470 limits assumed): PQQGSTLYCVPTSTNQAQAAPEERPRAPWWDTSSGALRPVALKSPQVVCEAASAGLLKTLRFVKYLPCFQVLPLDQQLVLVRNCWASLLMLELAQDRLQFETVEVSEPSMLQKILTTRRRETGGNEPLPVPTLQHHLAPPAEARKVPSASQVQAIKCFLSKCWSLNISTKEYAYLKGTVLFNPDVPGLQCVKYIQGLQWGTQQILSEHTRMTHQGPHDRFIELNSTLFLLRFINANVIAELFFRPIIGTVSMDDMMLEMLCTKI
ssDAF-12 act – activators of S. stercoralis DAF-12 nuclear receptor | activation, % at 6.8 µM | HEK293 ssDAF-12/GRIP1 lit1-tk-luc reporter, luminescence; % of 3 µM dafachronic acid response | 370,000 tested, 1% active;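 active means activation above the mean over all tested compounds plus 3 SD, cut at about 0.9% in these data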;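 further: 0% = DMSO-only wells and 100% = 3 µM delta7-dafachronic acid wells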
* marks the source's active call; other numbers are inactive results; · = no result shown.

SMILES	hgDAF-12 ag	hcDAF12 agonist	DAX1 inh-1	Wee1 stabilizer	DAX1 inh-2	ssDAF-12 act
CCOc1ccc(CCN2C(=O)C(=O)N([C@@H](CC(C)C)CN3CCC[C@H]3CN3C(=O)C(=O)NC[C@@H]3CC(C)C)C[C@@H]2Cc2ccc(O)cc2)cc1	0	2	-2	·	·	-1
Cc1ccc(-c2nnc(-c3ccccc3)o2)cc1	12*	4	3	2	1	0
Cn1c(=O)c2c(nc(NCc3ccc4c(c3)OCO4)n2Cc2ccccc2Cl)n(C)c1=O	2	-2	0	3	-1	-1
COc1cccc(C(NC(C)=O)c2nc(-c3cnn(C)c3)cs2)c1 (centres undefined)	2	-3	0	·	·	-1
CCN(CC)CCCNC(=O)c1cn(CC)c2ccc(S(=O)(=O)N3CCc4ccccc4C3)cc2c1=O	1	-1	0	0	0	-1
COc1ccc(C2Nc3ccccc3C(=O)N2c2ccccc2)cc1CN1CCOCC1 (centres undefined)	0	1	-1	8	6.1*	-1
Cc1cc(C)n(-c2cc(N3CCN(S(=O)(=O)c4ccc(C)c(C)c4)CC3)ccc2[N+](=O)[O-])n1	-1	2	0	3	5.4*	-1
CN(C)CCCN(C(=O)c1cc(-c2cccs2)nc2ccccc12)c1nc2c(F)cccc2s1	0	-1	4.1*	·	1	-1
C=CCSc1nnc2nc3[nH]c4c(C)cccc4c3nn12	6	4	1	5	1	0.9*
CC(C)C(C#CC1CC1)N(Cc1ccc2c(c1)OCO2)C(N)=NC(=O)/C=C/c1ccccc1 (centres undefined)	-3	-2	-1	·	·	-1
O=C(CC1CC2CCC1C2)Nc1nc(-c2ccccn2)cs1 (centres undefined)	8	6.3*	0	-1	0	-1
O=C(CSc1ccccn1)c1ccc(F)cc1	1	0	1	1	1	-1
N#C/C(=C\c1cccn1S(=O)(=O)c1cccc(C#N)c1)S(=O)(=O)c1ccc(F)cc1	-2	-1	-1	·	·	-1
COc1ccc(CN2C(=O)CCC2(C)c2nnnn2-c2ccc3c(c2)OCCO3)cc1 (centres undefined)	2	-1	0	·	·	-1
NC(=O)c1c(NC(=O)c2cccs2)sc2c1CCCCCC2	9	1	1	0	1	-1
O=S1(=O)c2ccc(N3CC[C@H](O)C3)cc2O[C@H]2CCN1C2	-2	1	-2	·	·	-1
Cc1ccc(NC(=O)[C@@H]2CCCN2S(=O)(=O)c2cccc3cccnc23)c(C)c1	-3	-3	·	·	·	-1
O=C1/C(=C\c2ccco2)SC(=S)N1Cc1ccccc1	0	3	0	5	0	1
Cc1ccc(C(=O)C(C)OC(=O)Cc2c[nH]c3ccccc23)cc1 (centres undefined)	-3	3	0	·	0	0.9*
COc1ccccc1/C=N/NC(=O)c1ccc(CN2C(=O)c3cccc4cccc2c34)cc1	2	-1	0	9.0*	2	-1
BrC(=C\c1ccccc1)/C=N/N1CCN(Cc2ccccc2)CC1	1	-2	-1	-2	0	-1
O=C1C(=O)N(c2ccccc2)C(c2ccccc2[N+](=O)[O-])/C1=C(\O)c1ccccc1 (centres undefined)	4	5	-1	-1	0	1.6*
CCCS(=O)(=O)NC(=O)C1(C)CCN(C(=O)c2c(F)cccc2F)C1 (centres undefined)	-3	0	0	·	·	-1
CC(C)(C)OC(=O)N1CCC[C@@H]1C(=O)NCc1ccccc1Cl	1	-1	1	·	·	-1
CCCN(CCC)CCNC(=O)c1cc2c(=O)n(CC)c3ccccc3c2s1	-2	4	2	1	4.6*	0
SMILES	hgDAF-12 ag	hcDAF12 agonist	DAX1 inh-1	Wee1 stabilizer	DAX1 inh-2	ssDAF-12 act
Cn1c(=O)c2cc(NC(=O)NCc3ccccc3)ccc2n1C/C=C/c1ccccc1	11*	1	1	·	·	-1
COc1cccc(NC(=O)C2(C)CCN2C(=O)CC2CC2)c1 (centres undefined)	5	5	1	·	·	-1
COc1ccccc1OCCSc1nc2ccccc2n1CC(O)CO (centres undefined)	0	1	1	·	4.7*	-1
C[C@@H]1CN([C@@H](C)CO)C(=O)CCCn2cc(nn2)CO[C@H]1CN(C)C(=O)c1ccc(N2CCN(C)CC2)cc1	0	0	0	·	·	-1
O=C(CCc1nnc(C2CCCCC2)o1)NCc1ccc(F)c(F)c1	-1	0	0	2	5.6*	-1
CCCCCCC1(C)NC(=S)N(c2ccccc2)N1 (centres undefined)	1	1	0	2	0	5.7*
C/C(=N\NC(=S)NC1CCCCC1)c1ccc(Cl)c(Cl)c1	-2	-1	0	-1	25*	-2
COc1ccc(NC(=O)c2cnc3sccn3c2=O)cc1	8	5	2	1	0	0.9*
Cc1cc(NCc2ccccc2)n2ncc(-c3ccccc3)c2n1	9	4	4.1*	·	2	0.9*
COc1cc(NC(=O)C2CCCN2S(=O)(=O)c2cccc3cccnc23)cc(OC)c1OC (centres undefined)	0	-1	0	0	4.6*	-1
CN(C(=O)c1cccc(NC(=O)Cc2ccc(NC(=O)C3CCCN(C(=O)C4CCCCC4)C3)cc2)c1)C1CC1 (centres undefined)	1	0	-1	·	0	-1
CN(C)CCN1C(=O)C(=O)/C(=C(/O)c2ccc(F)cc2)C1c1ccccc1F (centres undefined)	1	0	0	1	1	-2
Oc1cccc(C2c3[nH]c4ccccc4c3CCN2Cc2ccoc2)c1 (centres undefined)	0	4	1	-1	1	1.4*
O=C(N[C@@H](Cc1c[nH]c2ccccc12)C(=O)O)c1ccc(Cl)cc1	2	1	2	2	0	-1
CCC[C@H]1[C@@H](OC(=O)NCc2ccc(C)cc2)CC[C@@]23CCCN2C(=O)CCC[C@@H]13	3	-1	·	·	·	-2
CC(=O)N1CCc2cc(S(=O)(=O)NCCC(=O)N(C)Cc3ccccc3F)ccc21	-3	-3	0	·	·	-1
COCCNc1nc2ccccc2n2cnnc12	-1	-1	0	·	4.3*	-1
CCOC(=O)C1CCCN(C(=O)c2ccc3ncsc3c2)C1 (centres undefined)	-1	0	1	·	-1	-1
CC(C)(C)OC(=O)N(CCc1ccccc1)Cc1cccc(OCc2cccc(NC(=O)c3ccccc3)c2)c1	1	1	4.1*	·	-1	-1
COc1cc(NC(=O)C(C)C)ccc1NC(=O)c1cc2ccccc2o1	6	0	1	·	6.1*	-2
CC(OC(=O)c1ccc2c(c1)NC(=O)CS2)C(=O)c1ccc(F)cc1 (centres undefined)	-2	0	-1	·	-1	0
CCCc1cc(C(=O)Nc2cc(OC)c(Cl)cc2OC)no1	-2	6.5*	0	0	2	1
CCc1ccc2oc(-c3ccc(OC)cc3)cc(=Nc3cccc(C(=O)O)c3)c2c1	13*	6.5*	3	4	-1	0
N=c1ccn(O)cc1CCc1ccccc1	0	2	2	·	5.8*	-2
CC1=C(C)CS(=O)N(c2ccc(S(N)(=O)=O)cc2)C1 (centres undefined)	-2	-2	-1	-1	-1	-1
